Data taken from PubChem BioAssay.
Active and inactive are the calls of the source.

What was measured:
[1] = A549 cell viability effects, profiling panel, calcein-AM fluorescence, 48 h, basal (AID 1162); settings: higher = more signal
[2] = adipocyte viability effects, profiling panel, cell-based, 3T3-L1 adipocytes, calcein-AM fluorescence, 48 h, basal (AID 1163); settings: 3T3-L1 adipocytes viability, higher = more signal
[3] = HepG2 cell viability effects, profiling panel, calcein-AM fluorescence, 48 h, basal (AID 1164); settings: higher = more signal
[4] = MM1S cell viability effects, profiling panel, calcein-AM fluorescence, 48 h, basal (AID 1165); settings: higher = more signal;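 further: viability of MM1S multiple myeloma cells under basal unstimulated conditions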
[5] = basal RPMI8226 viability, no added stimulus, profiling panel, cell-based, calcein-AM fluorescence, 48 h, PK04 Diversity Set (AID 1166); settings: RPMI8226 myeloma viability, higher = more signal;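 further: cells grown under basal conditions without added stimulus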
[6] = basal HepG2 mitochondrial membrane potential changes, profiling panel, cell-based, JC-1 fluorescence, 24 h, 100 nL compound (AID 1167); settings: higher = more signal
[7] = basal 3T3-L1 adipocyte mitochondrial potential changes, profiling panel, cell-based, JC-1 fluorescence, 3T3-L1 adipocytes, 24 h, 100 nL compound (AID 1168); settings: JC-1 mitochondrial fluorescence, higher = more signal, called active from +8 up or from −8 down
[8] = basal RPMI8226 mitochondrial membrane potential changes, profiling panel, cell-based, JC-1 fluorescence, 24 h, 100 nL compound (AID 1169); settings: RPMI8226 myeloma, JC-1 mitochondrial potential fluorescence, higher = more signal
[9] = basal MM1S mitochondrial membrane potential changes, profiling panel, cell-based, JC-1 fluorescence, 24 h, 100 nL compound (AID 1170); settings: higher = more signal
[10] = A549 lung cancer cell viability effects, profiling panel, resazurin fluorescence, 24 h, PK04 Diversity Set (AID 1171); settings: higher = more signal, called active from +8 up or from −8 down
Further: test concentration not given here.

Structure (SMILES) | z-score [1] | z-score [2] | z-score [3] | z-score [4] | z-score [5] | z-score [6] | z-score [7] | z-score [8] | z-score [9] | z-score [10]
COc1cc(NN2C(C(O)c3cc(OC)c(OC)c(OC)c3)C=CC3C(=O)N(C)C(=O)C32)cc(OC)c1OC (stereo not given) | -0.991 | -0.919 | -0.122 | -0.147 | -0.176 | -1.09 | -1.04 (inactive) | 0.729 | -0.417 | -0.4 (inactive)
CCCC[C@@H](O)C1=C(COC)C[C@H]2C(=O)N(Cc3ccccc3)C(=O)[C@H]2[C@H]1CO | 0.449 | -1 | 1.35 | 0.887 | 0.105 | -0.0934 | 0.0385 (inactive) | -0.851 | -1.35 | 0.0943 (inactive)
CCCCN1CC=CC23O[C@@H]4/C=C\CCC(C)OC(=O)C4[C@H]2C(=O)N(CCCO)[C@@H]3C1=O (stereo not given in full) | -0.615 | 1.57 | -0.241 | 1.04 | -0.386 | -0.534 | 0.276 (inactive) | 0.635 | 0.71 | -0.523 (inactive)
CC1CC/C=C\[C@H]2OC34C=CCN(C(C)C)C(=O)[C@H]3N(CCO)C(=O)[C@@H]4C2C(=O)O1 (stereo not given in full) | 0.649 | 0.668 | -0.255 | 0.824 | -1.11 | 0.813 | 0.691 (inactive) | 0.021 | 1.65 | -0.969 (inactive)
COC(=O)[C@]1(CCS(=O)(=O)c2ccccc2)N=C(c2ccc(OCCCO)cc2)O[C@@H]1c1ccccc1N=[N+]=[N-] | -1.49 | 1.78 | -2.18 | -2.8 | -3.33 | 0.811 | -0.294 (inactive) | -1.13 | 0.546 | -3.46 (inactive)
COC(=O)[C@@]1(Cc2ccccc2)[C@H]2c3cc(C(=O)N4CCCC4)n(CCc4ccccn4)c3C[C@H]2CN1C(=O)c1ccccc1 | -1.16 | 1.13 | -0.503 | -1.59 | -1.32 | 0.571 | 0.533 (inactive) | -0.272 | -0.618 | 0.523 (inactive)
CC(=O)NCCCC[C@@H]1NC(=O)[C@@H]2C[C@H](C(=O)NCCCCCN)[C@H](c3cccc(OCCO)c3)N2C1=O | 1.3 | 0.749 | 0.74 | 0.151 | 1.3 | 0.0102 | 0.608 (inactive) | -0.721 | -0.0434 | 0.914 (inactive)
Cc1ccc(S[C@]2(C(=O)NCCN3CCOCC3)CC(=O)N(Cc3ccccc3Cl)[C@@H]2c2ccc(CO)cc2I)cc1 | 0.932 | -0.0217 | 0.995 | -1.62 | -3.01 | 1.53 | -0.272 (inactive) | -0.151 | -1.87 | -0.817 (inactive)
COc1ccc([Si](C)(C)[C@@H]2[C@@H](CC(=O)N3CCC[C@H]3CO)O[C@]3(C(=O)N(Cc4cccc(N5C(=O)COc6ccccc65)c4)c4ccccc43)[C@H]2C)cc1 | -0.97 | 0.441 | -4.31 | -2.96 | -3.83 | -1.81 | -1.01 (inactive) | -0.975 | -2 | -2.13 (inactive)
C=CC[C@H](OC(=O)Nc1ccc(SC)cc1)c1ccc(O)c2ccccc12 | -2.22 | -0.162 | -3.05 | -2.74 | -4.21 | -3.26 | 0.41 (inactive) | -1.02 | -2.09 | -1.24 (inactive)
C[N+](C)(C)CCCC[C@@H]1NC(=O)[C@@H]2C[C@H](C(=O)NCCCCCCN)[C@H](c3cccc(OCCO)c3)N2C1=O | -0.148 | 1 | 0.649 | 0.651 | -0.013 | 0.746 | -0.17 (inactive) | -0.711 | 0.246 | -0.518 (inactive)
Cc1ccc(N2C(=O)c3ccccc3[C@@H](C(=O)NCCCN(C)C)[C@@H]2c2ccc(CO)cc2)nc1 | -0.249 | 0.297 | 0.0355 | 0.817 | -0.71 | -0.685 | 0.208 (inactive) | -0.0886 | -0.241 | -0.0494 (inactive)
O=C1O[C@H](c2ccccc2)[C@H](c2ccccc2)N2[C@H]1[C@@H](C(=O)O)[C@]1(C(=O)Nc3ccc(C#CCCO)cc31)[C@H]2c1ccccc1OCCO | -0.0678 | 1.32 | -0.187 | 0.0409 | -0.353 | -0.892 | -0.426 (inactive) | -0.616 | 0.884 | -0.0294 (inactive)
COCCOC(=O)N1C(=O)[C@@]2(c3cc(C#CCC(C(=O)OC)C(=O)OC)ccc31)[C@H](c1ccc(OCCO)cc1)N1[C@H](c3ccccc3)[C@H](c3ccccc3)OC(=O)[C@H]1[C@@H]2C(=O)N1CCc2cc(OC)c(OC)cc2C1 | 1.05 | -0.0617 | 0.0859 | -1.04 | -0.467 | 0.363 | 1.37 (inactive) | -0.262 | -1.21 | 0.0243 (inactive)
